Measured values published in PubChem BioAssay (NCATS).
Records with an inconclusive call do not appear. Unmarked numbers belong to inactive results. Activity calls are given as the source filed them. Calls follow the shape of the dose curve; as a rule, active = well fitted inhibition curve with a large enough effect; inconclusive = small, poorly fitted or top-dose-only effect; inactive = flat fitted curve, though single readings scatter.

Each compound was assayed against Ubiquitin carboxyl-terminal hydrolase 1 (Homo sapiens) (UniProt O94782) (assay: Inhibitors of USP1/UAF1: Pilot qHTS (AID 504865; also: nearly all actives have a fitted effect of over 35% in size;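 as to activity change, negative = inhibition: rhodamine fluorescence freed from ubiquitin-rhodamine substrate followed over time; top concentration of the series differs between compounds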)). Conditions: purified USP1/UAF1, Ub-rhodamine cleavage fluorescence; series mostly up to 114 µM; activity change, negative = inhibition: at the top concentration.
Excerpt: Deubiquitinating enzymes (DUBs) are a class of enzymes that can cleave isopeptide bond formed between the C-terminal carboxylate of ubiquitin and a lysine side-chain amino group on the target protein. Among them, ubiquitin specific proteases (USPs) constitute the largest DUB family. Human USPs are emerging as promising targets for pharmacological intervention because of their connection to a number of human diseases, including prostate, colon and breast cancer (1, 2), pediatric acute lymphoblastic leukemia (3), and familial cylindromatosis (4). The advantage of inhibiting USPs lies in the potential specificity of therapeutic intervention that can lead to better efficacy and reduce nonspecific side effects.
In a collaboration between the University of Delaware and the NIH Chemical Genomics Center, a high-throughput screen assay was developed to screen for USP1/UAF1 inhibitors. This miniaturized assay has a fluorescent read-out and is used to screen the NIH Molecular Libraries Small Molecule Repository (MLSMR) in order to identify a small molecule that inhibits USP1.
NIH Chemical Genomics Center [NCGC]
NIH Molecular Libraries Probe Centers Network [MLPCN]
Assay Submitter (PI): Zhihao Zhuang, University of Delaware
1. Priolo, C., et al. (2006) The isopeptidase USP2a protects human prostate cancer from apoptosis. Cancer Res 66, 8625-8632
2. Popov, N., et al. (2007) The ubiquitin-specific protease USP28 is required for MYC stability. Nat Cell Biol 9, 765-774
3. De Pitta, C., et al. (2005) A leukemia-enriched cDNA microarray platform identifies new transcripts with relevance to the biology of pediatric acute lymphoblastic leukemia. Haematologica 90, 890-898
4. Kovalenko, A., et al. (2003) The tumour suppressor CYLD negatively regulates NF-kappaB signalling by deubiquitination. Nature 424, 801-805
3 microliters of reagents (buffer in columns 3 and 4 as negative control and 1nM USP1/UAF1 complex in columns 1, 2, and 5-48) are dispensed into Greiner black solid bottom 1536-well assay plates. Compounds are then transferred via Kalypsys pin tool equipped with 1536-pin array (10nl slotted pins, V&P Scientific, San Diego, CA). Following an incubation step of 15 min at room temperature, 1ul of Ub-Rho substrate (150nM final concentration) is added to initiate the reaction. The plates are immediately centrifuged at 1000 rpm for 15 seconds, and subsequently transferred to a ViewLux high-throughput CCD imager (PerkinElmer) wherein kinetic measurements of fluorescence are acquired using 480 nm excitation/540 nm emission filter set (6 reads every 60 seconds, see Table 1). All reagents are diluted in an assay buffer consisting of 50mM HEPES (pH 7.8), 0.5mM EDTA, 0.1 mg/ml BSA, 1mM TCEP, and 0.01% Tween-20.
% is scaled to controls: 0 for no effect and ±100 for the full control effect; potency is read from the fitted curve at half-maximal effect.

Chain of Ubiquitin carboxyl-terminal hydrolase 1 (Homo sapiens) (O94782 whole entry, looked up): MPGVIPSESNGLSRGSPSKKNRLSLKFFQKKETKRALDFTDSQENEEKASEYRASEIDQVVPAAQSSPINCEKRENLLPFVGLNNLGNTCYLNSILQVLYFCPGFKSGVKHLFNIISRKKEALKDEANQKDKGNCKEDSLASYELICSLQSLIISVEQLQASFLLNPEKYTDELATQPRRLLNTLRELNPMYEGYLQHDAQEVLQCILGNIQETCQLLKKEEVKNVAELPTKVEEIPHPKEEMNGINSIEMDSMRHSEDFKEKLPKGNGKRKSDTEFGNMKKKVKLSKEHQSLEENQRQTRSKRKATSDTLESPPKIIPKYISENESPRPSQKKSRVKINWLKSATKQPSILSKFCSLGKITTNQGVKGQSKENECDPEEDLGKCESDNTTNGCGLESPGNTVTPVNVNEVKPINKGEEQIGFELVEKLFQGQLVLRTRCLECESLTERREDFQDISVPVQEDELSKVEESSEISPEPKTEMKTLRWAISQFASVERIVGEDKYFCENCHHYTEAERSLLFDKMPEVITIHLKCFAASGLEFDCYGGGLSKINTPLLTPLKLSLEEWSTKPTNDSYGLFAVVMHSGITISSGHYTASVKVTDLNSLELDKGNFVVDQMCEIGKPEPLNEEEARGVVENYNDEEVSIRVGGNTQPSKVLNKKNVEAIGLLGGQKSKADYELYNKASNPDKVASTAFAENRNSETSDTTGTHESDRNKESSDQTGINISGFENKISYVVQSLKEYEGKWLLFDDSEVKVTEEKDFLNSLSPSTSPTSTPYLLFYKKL

Row | Compound | activity change, negative = inhibition | Potency
1 | NC1C[C@H]1c1ccccc1 (stereo not given in full) | -7.62% | –
2 | CCC1C(=O)OC[C@H]1Cc1cncn1C (stereo not given in full) | -7.37% | –
3 | c1cc2cc(c1)C[n+]1ccc(c3ccccc31)NCc1ccc(cc1)CNc1cc[n+](c3ccccc13)C2 | -3.79% | –
4 | C[C@]12CCC3C(CCC4=C(Cl)C(=O)CC[C@@]43C)C1CCC2O (stereo not given in full) | -6.26% | –
5 | Cc1cc2nc3c(=O)[nH]c(=O)nc-3n(C[C@H](O)[C@H](O)[C@H](O)COP(=O)(O)OP(=O)(O)OC[C@H]3O[C@@H](n4cnc5c(N)ncnc54)[C@H](O)[C@@H]3O)c2cc1C | – | 50.1 µM (active)
6 | COc1ccc2c(c1)CCC1[C@@H]2CCC2(C)[C@@H](NCCCCCCN3C(=O)C=CC3=O)CC[C@@H]12 (stereo not given in full) | -6.66% | –
7 | OCC(O)Cc1ccc2c(c1)OCO2 (stereo not given) | -7.11% | –
8 | O=C1CC[C@]2(O)C3Cc4ccc(O)c5c4C2(CCN3CC2CC2)C1O5 (stereo not given in full) | -10.8% | –
9 | C[C@]12CC[C@H]3[C@@H](CC[C@@]45O[C@@H]4C(=O)C(C#N)C[C@]35C)[C@@H]1CC[C@@H]2O (stereo not given in full) | -7.56% | –
10 | C[C@@H]1CC[C@H]2[C@@H](C)C(=O)O[C@@H]3OC4(C)CC[C@@H]1C32OO4 (stereo not given in full) | -0.247% | –
11 | CCCCCC(O)C1C(=O)OC(C)C(O)\C=C/C=C\C=C/C=C\C=C(\C)C(O)C(O)C(O)CC(O)CC(O)CC(O)CC(O)CC1O (stereo not given) | -6.12% | –
12 | N#Cc1c(Cl)c(Cl)c(Cl)c(C#N)c1Cl | – | 10 µM (active)
13 | C=CCN1CC[C@]23c4c5ccc(O)c4OC2C(=O)CC[C@]3(O)C1C5 (stereo not given in full) | -11.6% | –
14 | O=[N+]([O-])OC1CO[C@H]2C(O[N+](=O)[O-])COC12 (stereo not given in full) | -6.14% | –
15 | C[C@@H](Cc1cccc(C(F)(F)F)c1)NCCCc1ccccc1 | -9.18% | –
16 | C=C1CC2C(CC[C@]3(C)C(=O)CCC23)[C@]2(C)C=CC(=O)C=C12 (stereo not given in full) | 2.17% | –
17 | CC1CC(C)C(=O)[C@H](C(O)CC2CC(=O)NC(=O)C2)C1 (stereo not given in full) | -6.84% | –
18 | COC(=O)/C(C)=C\CC12OC(C)(C)C3CC(C=C4C(=O)c5c(OC)c6c(c(CC=C(C)C)c5OC431)OC(C)(CCC=C(C)C)C=C6)C2=O (stereo not given) | – | 39.8 µM (active)
19 | C[C@@]12C=CC(=O)C=C1CCC1C2CC[C@]2(C)C(=O)CCC12 (stereo not given in full) | -13.2% | –
20 | CC(=O)O[C@H]1C[C@H]2CC[C@@H]3[C@H]4C[C@@H]([N+]5(C)CCCCC5)[C@@H](OC(C)=O)[C@]4(C)CC[C@@H]3[C@@]2(C)C[C@@H]1[N+]1(C)CCCCC1 | -9.37% | –

Row | Compound | activity change, negative = inhibition | Potency
21 | CC12CCC3C4CCC(=O)C(O)=C4CCC3C1CCC2OC(=O)CCC1CCCC1 (stereo not given) | -0.742% | –
22 | CC(=O)Oc1c2c(c(CC=C(C)C)c3c1C(=O)C1=CC4CC5C(C)(C)OC(C/C=C(\C)C(=O)O)(C4=O)[C@]15O3)OC(C)(CCC=C(C)C)C=C2 (stereo not given in full) | – | 12.6 µM (active)
23 | C=CCO[C@@H](Cn1ccnc1)c1ccc(Cl)cc1Cl | 6.71% [at 54.9 µM] | –
24 | C/C=C1/C[C@@H](C)[C@](O)(CO)C(=O)OCC2=CCN3CC[C@@H](OC1=O)C23 (stereo not given in full) | -4.04% | –
25 | CSc1nc(NC(C)C)nc(NC(C)C)n1 | -5.96% | –
26 | COC[C@H]1OC(=O)c2coc3c2[C@@]1(C)C1=C(C3=O)[C@H]2CCC(=O)[C@@]2(C)C[C@H]1OC(C)=O | 1.37% | –
27 | CC1(C)S[C@@H]2[C@H](N)C(=O)N2C1C(=O)O (stereo not given in full) | 2.8% [at 54.9 µM] | –
28 | CCOC(=O)c1cncn1[C@@H](C)c1ccccc1 | -0.759% [at 54.9 µM] | –
29 | C[N+]12CCC(CC1)[C@@H](OC(=O)C(O)(c1ccccc1)c1ccccc1)C2 | 0.5% [at 54.9 µM] | –
30 | CN[C@@H](CC(C)C)C(=O)N[C@@H]1C(=O)N[C@H](CC(N)=O)C(=O)N[C@@H]2C(=O)N[C@H]3C(=O)N[C@H](C(=O)N[C@H](C(=O)O)c4cc(O)cc(O)c4-c4cc3ccc4O)[C@H](O)c3ccc(c(Cl)c3)Oc3cc2cc(c3O[C@H]2O[C@@H](CO)[C@@H](O)[C@@H](O)[C@@H]2O[C@@H]2C[C@](C)(N)[C@H](O)[C@H](C)O2)Oc2ccc(cc2Cl)[C@@H]1O | 11% [at 54.9 µM] | –
31 | CN(C)[C@H]1C(=O)C(C(N)=O)=C(O)[C@]2(O)C(=O)C3=C(O)c4c(O)cccc4[C@@](C)(O)[C@H]3C[C@@H]12 | -6.65% [at 54.9 µM] | –
32 | CC(=O)OC1C2CCC3C1(CC(O)[C@@]1(O)[C@@H](CC(O)C1(C)C)[C@]3(C)O)C[C@@]2(C)O (stereo not given in full) | -5.32% [at 54.9 µM] | –
33 | CC(=O)OC1C([N+]2(C)CCCCC2)C[C@H]2C3CC[C@H]4C[C@H](OC(C)=O)C([N+]5(C)CCCCC5)CC4(C)C3CCC12C (stereo not given in full) | -5.23% | –
34 | CN1[C@@H]2CC(OC(=O)[C@@H](CO)c3ccccc3)C[C@@H]1[C@H]1O[C@H]12 (stereo not given in full) | 0.161% | –
35 | NC(Cc1ccc(Oc2cc(I)c(O)c(I)c2)c(I)c1)C(=O)O (stereo not given) | – | 79.4 µM (active)
36 | C=C1Nc2ccccc2C(=O)N1c1ccccc1C | -4.43% | –
37 | CC(C)n1c(/C=C\[C@@H](O)C[C@@H](O)CC(=O)O)c(-c2ccc(F)cc2)c2ccccc21 | -12.3% [at 54.9 µM] | –
38 | NCC1O[C@@H](O[C@H]2C(O)C(O[C@@H]3C(O[C@H]4OC(CO)C(O)C(O)C4N)C(N)CC(N)[C@H]3O)O[C@@H]2CO)C(N)C(O)C1O (stereo not given in full) | -9.82% | –
39 | CC1(C)C(C(Cl)Cl)C2(Cl)C(Cl)C(Cl)C1(Cl)C2(Cl)Cl (stereo not given) | -14.3% | –
40 | NC[C@@H]1O[C@H](OC2[C@@H](CO)O[C@@H](OC3[C@H](O)[C@H](N)C[C@H](N)[C@H]3OC3O[C@H](CO)[C@@H](O)[C@H](O)[C@@H]3N)[C@H]2O)C(N)[C@H](O)[C@@H]1O (stereo not given in full) | 0.438% | –
